Reference: PubChem BioAssay (NCI)
The panel holds about 79,000 compounds, 15% with a hit somewhere; the sample as a whole holds those more often. Values without a mark were called inactive. The source made the active and inactive calls. Rule as the data show it: active = growth inhibition above about 70%; inactive = the rest.

experiment: NCI Yeast Anticancer Drug Screen. Data for the bub3 strain (AID 167); details: S. cerevisiae bub3 mutant strain, at 50.0 µM, stronger effect = higher value
Outline: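 Screening used yeast with an engineered genetic alteration affecting cell cycle control. Compound-exposed cultures were compared with vehicle cultures, and reduced growth was taken as inhibition.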

Row | SMILES | growth inhibition
1 | O=C1C(=O)C(CCCO)(CCCO)CCCCCCCCC1(CCCO)CCCO | -6.5%
2 | CC(C)(C)C(=O)CC(=O)C(F)(F)C(F)(F)C(F)(F)F.CC(C)(C)C(=O)CC(=O)C(F)(F)C(F)(F)C(F)(F)F.CC(C)(C)C(=O)CC(=O)C(F)(F)C(F)(F)C(F)(F)F.[Er] | 91.2% (active)
3 | CCCCC(CC)COC(=O)c1cc2ccccc2oc1=O (stereo not given) | 79.6% (active)
4 | Nc1ccc(-c2nc3ccccc3s2)cc1I | 84.2% (active)
5 | CN1CCC(CCC(=O)OC(C)(C)C)(CN2c3ccccc3Sc3ccccc32)C1 (stereo not given) | 96.5% (active)
6 | COc1cc(C(=O)C=[N+]=[N-])c([N+](=O)[O-])c(OC)c1OC | 93.2% (active)
7 | COc1ccc(-n2cc(-c3ccc(Cl)cc3)c3c(N)ncnc32)cc1 | 91% (active)
8 | COc1ccccc1/C=C1\SC(=S)N(/C=C2\C(=O)Oc3ccccc3C2=O)C1=O | 32.2%
9 | F[Si](c1ccccc1)(c1ccccc1)c1ccccc1 | 45.6%
10 | Cc1c2ccnc(-c3ccc(F)cc3)c2cc2c1[nH]c1ccccc12 | -17.1%
11 | CCN(CC)CCNc1c(OC)cc(C)c2sc3ccccc3c(=O)c12 | 57%
12 | O=c1cccc(C2CCc3cc(O)ccc3C2)[nH]1 (stereo not given) | -11.3%
13 | O/N=C1\c2ccccc2-c2ccc(Cl)cc21 | 74.3% (active)
14 | CCCCN(CCCC)CC(O)c1cc(-c2ccc(Cl)cc2)nc2c(Cl)cccc12 (stereo not given) | 98.8% (active)
15 | CN(C)c1ccc(-c2c(C#N)c(S)n(NS(=O)(=O)c3ccccc3)c(=O)c2C#N)cc1 | 58.1%
16 | Clc1ccc2ns[s+]c2c1 | 72.3% (active)
17 | COc1ccc2c(c1)CC/C(=C\c1ccc(OCCN(C)C)cc1)C2=O | 20.4%
18 | CCCCOC(=O)c1cnc[nH]c1=O | 3.55%
19 | COC(=O)c1c(C)cccc1C1CN=NC12Cc1ccc(C)c(C)c1C2=O (stereo not given) | 78.7% (active)
20 | CC1CCN(CCOC(=O)C(c2ccccc2)C2C=CCCC2)C1 (stereo not given) | 36.5%

Row | SMILES | growth inhibition
21 | CNCC(OB(c1ccccc1)c1ccccc1)c1ccccc1 (stereo not given) | 5.75%
22 | O=C1CCC(Cc2ccc(C(F)(F)F)cc2)C(=O)N1 (stereo not given) | -52.6%
23 | CC(C)(Br)C(Br)C(=O)C(Br)C(C)(C)Br (stereo not given) | 19.6%
24 | CCCCCCCCN(CCCCCCCC)CC(O)c1cc2c(c3ccccc13)CCCC2 (stereo not given) | 98.8% (active)
25 | Brc1ccc(CCNCCN2CCCCC2)cc1 | 61.1%
26 | CC(C)=NNc1ncnc2nc[nH]c12 | 6.9%
27 | CC1=C/C(=C\c2ccc([N+](=O)[O-])o2)C(=O)O1 | 98.8% (active)
28 | CCOC(=O)C(=O)Nc1nc2c(s1)C(=O)c1ccccc1C2=O | 98.5% (active)
29 | CC1CC2(C)ON=C(c3ccccc3)N2c2ccccc2S1 (stereo not given) | 87% (active)
30 | N#CC(CC(Br)CBr)(c1ccccc1)c1ccccc1 (stereo not given) | 33.3%
31 | Oc1ccc(-c2ccccc2)cc1Cl | 99.4% (active)
32 | C=CCSc1nc2ccccc2c(=O)n1Cc1ccco1 | 19.4%
33 | CCOC(=O)c1ccc(O)c(OC)c1 | 90.2% (active)
34 | O=C(COc1ccc2ccccc2c1)NC1c2ccccc2Oc2ccccc21 | 15.6%
35 | O=S(=O)(c1ccccc1)n1cc(C[P+](c2ccccc2)(c2ccccc2)c2ccccc2)c2ccccc21 | 99.4% (active)
36 | CC/C(=N\O)c1ccc2cc(Br)c3ccccc3c2c1 | 98.8% (active)
37 | CCOC(=O)C(C)(C)Oc1ccc2c(=O)cc(-c3ccccc3)oc2c1 | 92.5% (active)
38 | CC(O)c1c2ccccc2cc2ccccc12 (stereo not given) | 50.5%
39 | CC(=O)OC1CCC2(C)C(CCC3C4=CCC(C5COC(=O)C5)C4(C)CCC32)C1 (stereo not given) | 59.8%
40 | NC(C(=O)O)C1=CCCCCC1 (stereo not given) | -5.95%

experiment: NCI Yeast Anticancer Drug Screen. Data for the mlh1 rad18 strain (AID 175); details: S. cerevisiae mlh1 rad18 strain growth inhibition; at 5.0 µM (retest, dose inferred, filed as 0.5); stronger effect = higher value
Outline: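 Read-out is yeast growth inhibition, calculated against vehicle-only controls. The compound was applied to a strain engineered with DNA damage repair alterations.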

Row | SMILES | growth inhibition
41 | O=C1C(=O)C(CCCO)(CCCO)CCCCCCCCC1(CCCO)CCCO | -8%
42 | CC(C)(C)C(=O)CC(=O)C(F)(F)C(F)(F)C(F)(F)F.CC(C)(C)C(=O)CC(=O)C(F)(F)C(F)(F)C(F)(F)F.CC(C)(C)C(=O)CC(=O)C(F)(F)C(F)(F)C(F)(F)F.[Er] | 90% (active)
43 | CCCCC(CC)COC(=O)c1cc2ccccc2oc1=O (stereo not given) | 3%
44 | Nc1ccc(-c2nc3ccccc3s2)cc1I | 27%
45 | CN1CCC(CCC(=O)OC(C)(C)C)(CN2c3ccccc3Sc3ccccc32)C1 (stereo not given) | 19%
46 | COc1cc(C(=O)C=[N+]=[N-])c([N+](=O)[O-])c(OC)c1OC | 8%
47 | COc1ccc(-n2cc(-c3ccc(Cl)cc3)c3c(N)ncnc32)cc1 | 20%
48 | COc1ccccc1/C=C1\SC(=S)N(/C=C2\C(=O)Oc3ccccc3C2=O)C1=O | -16%
49 | F[Si](c1ccccc1)(c1ccccc1)c1ccccc1 | 10%
50 | Cc1c2ccnc(-c3ccc(F)cc3)c2cc2c1[nH]c1ccccc12 | -3%
51 | CCN(CC)CCNc1c(OC)cc(C)c2sc3ccccc3c(=O)c12 | 4%
52 | O=c1cccc(C2CCc3cc(O)ccc3C2)[nH]1 (stereo not given) | -6%
53 | O/N=C1\c2ccccc2-c2ccc(Cl)cc21 | 8%
54 | CCCCN(CCCC)CC(O)c1cc(-c2ccc(Cl)cc2)nc2c(Cl)cccc12 (stereo not given) | -3%
55 | CN(C)c1ccc(-c2c(C#N)c(S)n(NS(=O)(=O)c3ccccc3)c(=O)c2C#N)cc1 | 91% (active)
56 | Clc1ccc2ns[s+]c2c1 | 17%
57 | COc1ccc2c(c1)CC/C(=C\c1ccc(OCCN(C)C)cc1)C2=O | 6%
58 | CCCCOC(=O)c1cnc[nH]c1=O | 24%
59 | COC(=O)c1c(C)cccc1C1CN=NC12Cc1ccc(C)c(C)c1C2=O (stereo not given) | -1%
60 | CC1CCN(CCOC(=O)C(c2ccccc2)C2C=CCCC2)C1 (stereo not given) | 14%

Row | SMILES | growth inhibition
61 | CNCC(OB(c1ccccc1)c1ccccc1)c1ccccc1 (stereo not given) | 0%
62 | O=C1CCC(Cc2ccc(C(F)(F)F)cc2)C(=O)N1 (stereo not given) | -4%
63 | CC(C)(Br)C(Br)C(=O)C(Br)C(C)(C)Br (stereo not given) | -1%
64 | CCCCCCCCN(CCCCCCCC)CC(O)c1cc2c(c3ccccc13)CCCC2 (stereo not given) | 11%
65 | Brc1ccc(CCNCCN2CCCCC2)cc1 | 25%
66 | CC(C)=NNc1ncnc2nc[nH]c12 | -14%
67 | CC1=C/C(=C\c2ccc([N+](=O)[O-])o2)C(=O)O1 | 97% (active)
68 | CCOC(=O)C(=O)Nc1nc2c(s1)C(=O)c1ccccc1C2=O | 17%
69 | CC1CC2(C)ON=C(c3ccccc3)N2c2ccccc2S1 (stereo not given) | 4%
70 | N#CC(CC(Br)CBr)(c1ccccc1)c1ccccc1 (stereo not given) | 16%
71 | Oc1ccc(-c2ccccc2)cc1Cl | -5%
72 | C=CCSc1nc2ccccc2c(=O)n1Cc1ccco1 | 43%
73 | CCOC(=O)c1ccc(O)c(OC)c1 | -3%
74 | O=C(COc1ccc2ccccc2c1)NC1c2ccccc2Oc2ccccc21 | 82% (active)
75 | O=S(=O)(c1ccccc1)n1cc(C[P+](c2ccccc2)(c2ccccc2)c2ccccc2)c2ccccc21 | 27%
76 | CC/C(=N\O)c1ccc2cc(Br)c3ccccc3c2c1 | 5%
77 | CCOC(=O)C(C)(C)Oc1ccc2c(=O)cc(-c3ccccc3)oc2c1 | -56%
78 | CC(O)c1c2ccccc2cc2ccccc12 (stereo not given) | -13%
79 | CC(=O)OC1CCC2(C)C(CCC3C4=CCC(C5COC(=O)C5)C4(C)CCC32)C1 (stereo not given) | 11%
80 | NC(C(=O)O)C1=CCCCCC1 (stereo not given) | -3%
